PubChem BioAssay AID1159580 (chemical genetic matrix, 2015)
Among all 5,500 compounds or so, about 2,000 (36%) were called active. Roughly 18% stayed inconclusive and do not appear here. Cut-off read from the data, not from the text of the source: active = normalized growth mostly below about 0.91 (no sharp cut-off); inconclusive = no clear call, values can overlap the other calls; inactive = mostly above about 0.92. This is one part of the list.

Experiment: chemical genetic growth profiling, strain panel (AID 1159580);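 note: tested at 20 µM; growth read once vehicle control cultures reached saturation at 30 °C; 1 = growth at the plate median or of vehicle wells; lower values mean less growth of the strain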
Settings: growth OD
[1] = S. cerevisiae deletion strains, locus YDL101C, strain DUN1, stronger effect = lower value
[2] = S. cerevisiae deletion strains, locus YHR030C, strain SLT2, stronger effect = lower value

Measured: normalized growth

CN(NC(=S)Nc1cc(Cl)ccc1Cl)c1ccc(C(F)(F)F)cc1[N+](=O)[O-]
inactive: S. cerevisiae deletion strains, locus YAR019C, strain CDC15, stronger effect = lower value 0.972 | S. cerevisiae deletion strains, locus YBL105C, strain PKC1, stronger effect = lower value 0.972 | S. cerevisiae deletion strains, locus YBR135W, strain CKS1, stronger effect = lower value 0.982 | S. cerevisiae deletion strains, locus YBR136W, strain MEC1, stronger effect = lower value 0.97 | S. cerevisiae deletion strains, locus YBR160W, strain CDC28, stronger effect = lower value 0.979 | S. cerevisiae deletion strains, locus YDL017W, strain CDC7, stronger effect = lower value 0.972 | S. cerevisiae deletion strains, locus YDL028C, strain MPS1, stronger effect = lower value 0.985 | [1] 0.969 | S. cerevisiae deletion strains, locus YDL108W, strain KIN28, stronger effect = lower value 0.969 | S. cerevisiae deletion strains, locus YDL132W, strain cdc53, stronger effect = lower value 0.97 | S. cerevisiae deletion strains, locus YDL214C, strain PRR2, stronger effect = lower value 0.946 | S. cerevisiae deletion strains, locus YDR052C, strain DBF4, stronger effect = lower value 0.965 | S. cerevisiae deletion strains, locus YDR054C, strain cdc34, stronger effect = lower value 0.97 | S. cerevisiae deletion strains, locus YDR226W, strain ADK1, stronger effect = lower value 0.984 | S. cerevisiae deletion strains, locus YDR477W, strain SNF1, stronger effect = lower value 0.964 | S. cerevisiae deletion strains, locus YER123W, strain YCK3, stronger effect = lower value 0.893 | S. cerevisiae deletion strains, locus YER133W, strain GLC7, stronger effect = lower value 0.949 | S. cerevisiae deletion strains, locus YFL009W, strain cdc4, stronger effect = lower value 0.977 | S. cerevisiae deletion strains, locus YFL029C, strain CAK1, stronger effect = lower value 0.979 | S. cerevisiae deletion strains, locus YFR003C, strain YPI1, stronger effect = lower value 0.973 | S. cerevisiae deletion strains, locus YFR019W, strain FAB1, stronger effect = lower value 0.977 | S. cerevisiae deletion strains, locus YFR028C, strain CDC14, stronger effect = lower value 0.978 | S. cerevisiae deletion strains, locus YGR040W, strain KSS1, stronger effect = lower value 0.96 | S. cerevisiae deletion strains, locus YGR052W, strain FMP48, stronger effect = lower value 0.96 | S. cerevisiae deletion strains, locus YGR092W, strain DBF2, stronger effect = lower value 0.825 | S. cerevisiae deletion strains, locus YHR079C, strain IRE1, stronger effect = lower value 0.785 | S. cerevisiae deletion strains, locus YHR082C, strain KSP1, stronger effect = lower value 1.03 | S. cerevisiae deletion strains, locus YHR205W, strain SCH9, stronger effect = lower value 0.886 | S. cerevisiae deletion strains, locus YIL147C, strain SLN1, stronger effect = lower value 0.971 | S. cerevisiae deletion strains, locus YJL095W, strain BCK1, stronger effect = lower value 0.885 | S. cerevisiae deletion strains, locus YJL128C, strain PBS2, stronger effect = lower value 0.929 | S. cerevisiae deletion strains, locus YJL157C, strain FAR1, stronger effect = lower value 0.915 | S. cerevisiae deletion strains, locus YJR016C, strain ILV3, stronger effect = lower value 0.971 | S. cerevisiae deletion strains, locus YJR066W, strain TOR1 (second series), stronger effect = lower value 0.915 | S. cerevisiae deletion strains, locus YJR066W, strain TOR1, stronger effect = lower value 0.973 | S. cerevisiae deletion strains, locus YKL048C, strain ELM1, stronger effect = lower value 0.938 | S. cerevisiae deletion strains, locus YKL067W, strain YNK1, stronger effect = lower value 0.953 | S. cerevisiae deletion strains, locus YKL101W, strain HSL1, stronger effect = lower value 0.964 | S. cerevisiae deletion strains, locus YKL193C, strain SDS22, stronger effect = lower value 0.952 | S. cerevisiae deletion strains, locus YKL203C, strain TOR2, stronger effect = lower value 0.99 | S. cerevisiae deletion strains, locus YLR133W, strain CKI1, stronger effect = lower value 0.929 | S. cerevisiae deletion strains, locus YLR403W, strain SFP1, stronger effect = lower value 0.929 | S. cerevisiae deletion strains, locus YML070W, strain DAK1, stronger effect = lower value 0.922 | S. cerevisiae deletion strains, locus YMR001C, strain CDC5, stronger effect = lower value 0.971 | S. cerevisiae deletion strains, locus YMR205C, strain PFK2 (second series), stronger effect = lower value 0.967 | S. cerevisiae deletion strains, locus YMR277W, strain FCP1, stronger effect = lower value 0.972 | S. cerevisiae deletion strains, locus YNL006W, strain LST8, stronger effect = lower value 0.974 | S. cerevisiae deletion strains, locus YNL020C, strain ARK1, stronger effect = lower value 0.897 | S. cerevisiae deletion strains, locus YNL161W, strain CBK1, stronger effect = lower value 0.977 | S. cerevisiae deletion strains, locus YNL183C, strain NPR1, stronger effect = lower value 0.972 | S. cerevisiae deletion strains, locus YNL207W, strain RIO2, stronger effect = lower value 0.976 | S. cerevisiae deletion strains, locus YNL222W, strain SSU72, stronger effect = lower value 0.982 | S. cerevisiae deletion strains, locus YNL307C, strain MCK1 (second series), stronger effect = lower value 0.932 | S. cerevisiae deletion strains, locus YOL078W, strain AVO1, stronger effect = lower value 0.974 | S. cerevisiae deletion strains, locus YOL136C, strain PFK27, stronger effect = lower value 0.903 | S. cerevisiae deletion strains, locus YOR061W, strain CKA2, stronger effect = lower value 0.907 | S. cerevisiae deletion strains, locus YOR119C, strain RIO1, stronger effect = lower value 1.04 | S. cerevisiae deletion strains, locus YOR231W, strain MKK1, stronger effect = lower value 0.847 | S. cerevisiae deletion strains, locus YOR329C, strain SCD5, stronger effect = lower value 0.97 | S. cerevisiae deletion strains, locus YPL031C, strain PHO85, stronger effect = lower value 0.937 | S. cerevisiae deletion strains, locus YPL153C, strain RAD53, stronger effect = lower value 0.942 | S. cerevisiae deletion strains, locus YPL204W, strain HRR25, stronger effect = lower value 0.911 | S. cerevisiae deletion strains, locus YPL209C, strain IPL1, stronger effect = lower value 0.977 | S. cerevisiae deletion strains, locus YPR025C, strain CCL1, stronger effect = lower value 0.981 | S. cerevisiae deletion strains, locus YPR106W, strain ISR1, stronger effect = lower value 0.981 | S. cerevisiae deletion strains, locus YPR111W, strain DBF20, stronger effect = lower value 0.959 | S. cerevisiae deletion strains, strain NNK1, stronger effect = lower value 0.951 | S. cerevisiae deletion strains, strain TSCII, stronger effect = lower value 0.968
active: [2] 0.711 | S. cerevisiae deletion strains, locus YLR113W, strain HOG1, stronger effect = lower value 0.74 | S. cerevisiae deletion strains, locus YPL256C, strain CLN2, stronger effect = lower value 0.762

NNC(=S)Nc1ccc(C(F)(F)F)cc1
active: S. cerevisiae deletion strains, locus YAL013W, strain DEP1, stronger effect = lower value 0.918 | S. cerevisiae deletion strains, locus YBR229C, strain ROT2, stronger effect = lower value 0.895 | S. cerevisiae deletion strains, locus YCL061C, strain MRC1, stronger effect = lower value 0.872 | S. cerevisiae deletion strains, locus YEL061C, strain CIN8, stronger effect = lower value 0.796 | S. cerevisiae deletion strains, locus YGR078C, strain PAC10, stronger effect = lower value 0.867 | [2] 0.331 | S. cerevisiae deletion strains, locus YHR087W, strain rtc3, stronger effect = lower value 0.899 | S. cerevisiae deletion strains, locus YKL190W, strain CNB1, stronger effect = lower value 0.715 | S. cerevisiae deletion strains, locus YLR085C, strain ARP6, stronger effect = lower value 0.254 | S. cerevisiae deletion strains, locus YML094W, strain GIM5, stronger effect = lower value 0.703 | S. cerevisiae deletion strains, locus YNL153C, strain GIM3, stronger effect = lower value 0.912 | S. cerevisiae deletion strains, locus YNL298W, strain CLA4 (second series), stronger effect = lower value 0.378 | S. cerevisiae deletion strains, locus YNR030W, strain Alg12, stronger effect = lower value 0.522 | S. cerevisiae deletion strains, locus YPL055C, strain LGE1, stronger effect = lower value 0.735 | S. cerevisiae deletion strains, locus YPL241C, strain CIN2, stronger effect = lower value 0.661 | S. cerevisiae deletion strains, locus YPR135W, strain CTF4, stronger effect = lower value 0.513 | S. cerevisiae strains, strain wild type, stronger effect = lower value 0.756
inactive: [1] 0.982 | S. cerevisiae deletion strains, locus YDR150W, strain NUM1, stronger effect = lower value 0.899 | S. cerevisiae deletion strains, locus YJR043C, strain POL32, stronger effect = lower value 0.972 | S. cerevisiae deletion strains, locus YJR075W, strain HOC1, stronger effect = lower value 0.961 | S. cerevisiae deletion strains, locus YLR039C, strain RIC1, stronger effect = lower value 0.847 | S. cerevisiae deletion strains, locus YLR058C, strain SHM2 (second series), stronger effect = lower value 0.968 | S. cerevisiae deletion strains, locus YLR262C, strain YPT6, stronger effect = lower value 0.962 | S. cerevisiae deletion strains, locus YMR219W, strain ESC1, stronger effect = lower value 0.985 | S. cerevisiae deletion strains, locus YMR263W, strain SAP30, stronger effect = lower value 0.937 | S. cerevisiae deletion strains, locus YNL322C, strain KRE1, stronger effect = lower value 0.999
